# Results published in PubChem BioAssay (NCI).
# The panel holds about 79,000 compounds, 15% with a hit somewhere; the sample as a whole holds those more often. Unmarked numbers belong to inactive results. The source made the active and inactive calls. Rule as the data show it: active = growth inhibition above about 70%; inactive = the rest.
# Legend:
# [1] = NCI Yeast Anticancer Drug Screen. Data for the rad52 strain (AID 147);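 also: 0% = growth of vehicle-treated control cultures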; conditions: S. cerevisiae rad52 mutant growth inhibition, active compounds read high
# Procedure, shortened: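 Vehicle-treated cultures served as the reference for growth inhibition of compound-exposed yeast bearing a DNA repair mutation.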
# [2] = NCI Yeast Anticancer Drug Screen. Data for the wt1 strain (AID 149);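 also: 0% = growth of vehicle-treated wt1 cultures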; conditions: S. cerevisiae wt1 strain (SPY 50644) growth inhibition, active compounds read high
# Procedure, shortened: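 Measured: growth of wt1 yeast under compound versus vehicle treatment, reported as inhibition.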
# [3] = NCI Yeast Anticancer Drug Screen. Data for the rad50EPP+ strain (AID 151);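 also: 0% = growth of vehicle-treated control cultures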; conditions: S. cerevisiae rad50 mutant strain, active compounds read high
# Procedure, shortened: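 In this screen, rad50EPP+ yeast were exposed to compounds. Growth inhibition was scored against vehicle-treated controls.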
# [4] = NCI Yeast Anticancer Drug Screen. Data for the mgt1 strain (AID 153); conditions: S. cerevisiae mgt1 mutant growth inhibition, active compounds read high
# Procedure, shortened: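 mgt1 strain exposed; growth vs vehicle control recorded as inhibition.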
# [5] = NCI Yeast Anticancer Drug Screen. Data for the rad50 strain (AID 155);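 also: 0% = growth of vehicle-only cultures of the same strain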; conditions: S. cerevisiae rad50 strain growth inhibition, active compounds read high
# Procedure, shortened: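 Growth of the mutant yeast was measured after compound exposure and referenced to vehicle-treated cultures.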
# [6] = NCI Yeast Anticancer Drug Screen. Data for the mec2-1 strain (AID 157); conditions: S. cerevisiae mec2-1 strain, active compounds read high
# Procedure, shortened: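 Vehicle-treated cultures served as reference for growth inhibition of compound-exposed mec2-1 yeast.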
# [7] = NCI Yeast Anticancer Drug Screen. Data for the rad14 strain (AID 159);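 also: 0% = growth of vehicle-treated control cultures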; conditions: S. cerevisiae rad14 strain growth inhibition, active compounds read high
# Procedure, shortened: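 Here, inhibition of yeast growth was measured after compound exposure, using a strain with a genetic defect in DNA damage repair and vehicle-treated cultures as the reference.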
# [8] = NCI Yeast Anticancer Drug Screen. Data for the sgs1 mgt1 strain (AID 161);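 also: 0% = growth of cultures given vehicle only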; conditions: S. cerevisiae sgs1 mgt1 strain, active compounds read high
# Procedure, shortened: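 Test agents were incubated with a DNA-repair-mutant yeast strain. Growth was then read and compared against vehicle-treated controls.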
# [9] = NCI Yeast Anticancer Drug Screen. Data for the CLN2oe strain (AID 163);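 also: 0% = growth of vehicle-only control cultures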; conditions: S. cerevisiae CLN2oe strain, active compounds read high
# Procedure, shortened: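 Inhibition relative to vehicle-treated yeast is reported. Cells: strain with genetic alteration in cell-cycle control, grown with compound.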
# [10] = NCI Yeast Anticancer Drug Screen. Data for the cln2 rad14 strain (AID 165);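 also: 0% = growth equal to vehicle treated cultures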; conditions: S. cerevisiae cln2 rad14 strain, active compounds read high
# Procedure, shortened: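 Each compound was tested on cln2 rad14 yeast. Inhibition of growth was calculated against vehicle-exposed controls.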
# [11] = NCI Yeast Anticancer Drug Screen. Data for the bub3 strain (AID 167); conditions: S. cerevisiae bub3 mutant strain, active compounds read high
# Procedure, shortened: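 Whole-cell yeast assay. The mutant strain was incubated with compounds, and growth inhibition was determined by comparison with vehicle-treated cells.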
# [12] = NCI Yeast Anticancer Drug Screen. Data for the wt2 strain (AID 169);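 also: 0% = growth of vehicle-treated yeast cultures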; conditions: S. cerevisiae wt2 strain growth inhibition, active compounds read high
# Procedure, shortened: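 Inhibition of yeast growth was determined after compound treatment, normalised to controls receiving only vehicle.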
# [13] = NCI Yeast Anticancer Drug Screen. Data for the mlh1 strain (AID 171);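 also: 0% = growth of vehicle-treated control cultures of the same strain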; conditions: S. cerevisiae mlh1 strain growth inhibition, active compounds read high
# Procedure, shortened: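 Vehicle-normalised growth inhibition of a repair- or checkpoint-altered yeast strain following compound treatment.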
# [14] = NCI Yeast Anticancer Drug Screen. Data for the sgs1 strain (AID 173);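 also: 0% = growth of vehicle-only control cultures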; conditions: S. cerevisiae sgs1 mutant, active compounds read high
# Procedure, shortened: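 Screen format: yeast with repair or checkpoint alterations, compound exposure, growth read relative to vehicle.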
# [15] = NCI Yeast Anticancer Drug Screen. Data for the mlh1 rad18 strain (AID 175); conditions: S. cerevisiae mlh1 rad18 strain growth inhibition, active compounds read high
# Procedure, shortened: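 Vehicle-treated cultures served as the reference for growth inhibition in a yeast strain carrying DNA damage repair alterations exposed to each compound.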
# [16] = NCI Yeast Anticancer Drug Screen. Data for the rad18 strain (AID 177); conditions: S. cerevisiae rad18 mutant growth inhibition, active compounds read high
# Procedure, shortened: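 Test articles were incubated with altered yeast defective in DNA damage repair. Results are given as inhibition of growth versus vehicle.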
# [17] = at 5.0 µM (retest, dose inferred, filed as 0.5)
# [18] = at 50.0 µM (retest, dose inferred, filed as 5.0)
structure (smiles),measurement,setting,value
Cc1ccc(-n2cc(-c3ccc(Cl)cc3)c(C#N)c2N)cc1,growth inhibition,[1]; at 1.2 µM,0%
same,growth inhibition,[1]; at 3.7 µM,1%
same,growth inhibition,[1]; at 11.0 µM,6%
same,growth inhibition,[1]; at 33.0 µM,17%
same,growth inhibition,[1]; at 100.0 µM,23%
same,growth inhibition,[2]; at 1.2 µM,-4%
same,growth inhibition,[2]; at 3.7 µM,-2%
same,growth inhibition,[2]; at 11.0 µM,1%
same,growth inhibition,[2]; at 33.0 µM,-2%
same,growth inhibition,[2]; at 100.0 µM,-3%
same,growth inhibition,[3]; at 1.2 µM,-1%
same,growth inhibition,[3]; at 3.7 µM,3%
same,growth inhibition,[3]; at 11.0 µM,23%
same,growth inhibition,[3]; at 33.0 µM,56%
same,growth inhibition,[3]; at 100.0 µM,56%
same,growth inhibition,[4]; at 1.2 µM,1%
same,growth inhibition,[4]; at 3.7 µM,-4%
same,growth inhibition,[4]; at 11.0 µM,2%
same,growth inhibition,[4]; at 33.0 µM,-41%
same,growth inhibition,[4]; at 100.0 µM,-3%
same,growth inhibition,[5]; at 1.2 µM,-3%
same,growth inhibition,[5]; at 3.7 µM,-3%
same,growth inhibition,[5]; [17],13%
same,growth inhibition,[5]; at 11.0 µM,-31%
same,growth inhibition,[5]; at 33.0 µM,4%
same,growth inhibition,[5]; [18],69%
same,growth inhibition,[5]; at 50.0 µM,63.3%
same,growth inhibition,[5]; at 100.0 µM,13%
same,growth inhibition,[6]; at 1.2 µM,0%
same,growth inhibition,[6]; at 3.7 µM,-8%
same,growth inhibition,[6]; [17],-3%
same,growth inhibition,[6]; at 11.0 µM,-4%
same,growth inhibition,[6]; at 33.0 µM,-4%
same,growth inhibition,[6]; [18],43%
same,growth inhibition,[6]; at 50.0 µM,47.3%
same,growth inhibition,[6]; at 100.0 µM,1%
same,growth inhibition,[7]; at 1.2 µM,-1%
same,growth inhibition,[7]; at 3.7 µM,1%
same,growth inhibition,[7]; at 11.0 µM,-1%
same,growth inhibition,[7]; at 33.0 µM,-12%
same,growth inhibition,[7]; at 100.0 µM,5%
same,growth inhibition,[8]; [17],-3%
same,growth inhibition,[8]; [18],52%
same,growth inhibition,[8]; at 50.0 µM,67.6%
same,growth inhibition,[9]; at 1.2 µM,-6%
same,growth inhibition,[9]; at 3.7 µM,-13%
same,growth inhibition,[9]; at 11.0 µM,-12%
same,growth inhibition,[9]; at 33.0 µM,-7%
same,growth inhibition,[9]; at 100.0 µM,-4%
same,growth inhibition,[10]; [17],-9%
same,growth inhibition,[10]; [18],7%
same,growth inhibition,[10]; at 50.0 µM,43.6%
same,growth inhibition,[11]; at 1.2 µM,-6%
same,growth inhibition,[11]; at 3.7 µM,-5%
same,growth inhibition,[11]; [17],-33%
same,growth inhibition,[11]; at 11.0 µM,3%
same,growth inhibition,[11]; at 33.0 µM,-2%
same,growth inhibition,[11]; [18],64%
same,growth inhibition,[11]; at 50.0 µM,61.6%
same,growth inhibition,[11]; at 100.0 µM,8%
same,growth inhibition,[12]; at 1.2 µM,-1%
same,growth inhibition,[12]; at 3.7 µM,-1%
same,growth inhibition,[12]; at 11.0 µM,1%
same,growth inhibition,[12]; at 33.0 µM,3%
same,growth inhibition,[12]; at 100.0 µM,4%
same,growth inhibition,[13]; at 1.2 µM,-6%
same,growth inhibition,[13]; at 3.7 µM,-5%
same,growth inhibition,[13]; at 11.0 µM,-1%
same,growth inhibition,[13]; at 33.0 µM,-2%
same,growth inhibition,[13]; at 100.0 µM,-4%
same,growth inhibition,[14]; at 1.2 µM,-2%
same,growth inhibition,[14]; at 3.7 µM,0%
same,growth inhibition,[14]; at 11.0 µM,2%
same,growth inhibition,[14]; at 33.0 µM,10%
same,growth inhibition,[14]; at 100.0 µM,16%
same,growth inhibition,[15]; [17],-15%
same,growth inhibition,[15]; [18],55%
same,growth inhibition,[15]; at 50.0 µM,78.3% (active)
same,growth inhibition,[16]; at 1.2 µM,-5%
same,growth inhibition,[16]; at 3.7 µM,1%
same,growth inhibition,[16]; at 11.0 µM,4%
same,growth inhibition,[16]; at 33.0 µM,6%
same,growth inhibition,[16]; at 100.0 µM,41%
S=C(N/N=C/c1ccccn1)Nc1ccc(Cl)cc1,growth inhibition,[1]; at 1.2 µM,-5%
same,growth inhibition,[1]; at 3.7 µM,-5%
same,growth inhibition,[1]; at 11.0 µM,-3%
same,growth inhibition,[1]; at 33.0 µM,15%
same,growth inhibition,[1]; at 100.0 µM,59%
same,growth inhibition,[2]; at 1.2 µM,-7%
same,growth inhibition,[2]; at 3.7 µM,-5%
same,growth inhibition,[2]; at 11.0 µM,-5%
same,growth inhibition,[2]; at 33.0 µM,8%
same,growth inhibition,[2]; at 100.0 µM,42%
same,growth inhibition,[3]; at 1.2 µM,-3%
same,growth inhibition,[3]; at 3.7 µM,-3%
same,growth inhibition,[3]; at 11.0 µM,1%
same,growth inhibition,[3]; at 33.0 µM,-6%
same,growth inhibition,[3]; at 100.0 µM,-12%
same,growth inhibition,[4]; at 1.2 µM,-7%
same,growth inhibition,[4]; at 3.7 µM,-7%
same,growth inhibition,[4]; at 11.0 µM,9%
same,growth inhibition,[4]; at 33.0 µM,16%
same,growth inhibition,[4]; at 100.0 µM,59%
same,growth inhibition,[5]; at 1.2 µM,-5%
same,growth inhibition,[5]; at 3.7 µM,-7%
same,growth inhibition,[5]; [17],-7%
same,growth inhibition,[5]; at 11.0 µM,-27%
same,growth inhibition,[5]; at 33.0 µM,19%
same,growth inhibition,[5]; [18],95% (active)
same,growth inhibition,[5]; at 50.0 µM,55.5%
same,growth inhibition,[5]; at 100.0 µM,59%
same,growth inhibition,[6]; at 1.2 µM,-5%
same,growth inhibition,[6]; at 3.7 µM,-6%
same,growth inhibition,[6]; [17],71% (active)
same,growth inhibition,[6]; at 11.0 µM,-3%
same,growth inhibition,[6]; at 33.0 µM,10%
same,growth inhibition,[6]; [18],95% (active)
same,growth inhibition,[6]; at 50.0 µM,56.2%
same,growth inhibition,[6]; at 100.0 µM,63%
same,growth inhibition,[7]; at 1.2 µM,-3%
same,growth inhibition,[7]; at 3.7 µM,0%
same,growth inhibition,[7]; at 11.0 µM,0%
same,growth inhibition,[7]; at 33.0 µM,27%
same,growth inhibition,[7]; at 100.0 µM,80% (active)
same,growth inhibition,[8]; [17],27%
same,growth inhibition,[8]; [18],96% (active)
same,growth inhibition,[8]; at 50.0 µM,83.8% (active)
same,growth inhibition,[9]; at 1.2 µM,-3%
same,growth inhibition,[9]; at 3.7 µM,-14%
same,growth inhibition,[9]; at 11.0 µM,-12%
same,growth inhibition,[9]; at 33.0 µM,11%
same,growth inhibition,[9]; at 100.0 µM,79% (active)
same,growth inhibition,[10]; [17],38%
same,growth inhibition,[10]; [18],90% (active)
same,growth inhibition,[10]; at 50.0 µM,71.9% (active)
same,growth inhibition,[11]; at 1.2 µM,-5%
same,growth inhibition,[11]; at 3.7 µM,0%
same,growth inhibition,[11]; [17],19%
same,growth inhibition,[11]; at 11.0 µM,-2%
same,growth inhibition,[11]; at 33.0 µM,-3%
same,growth inhibition,[11]; [18],96% (active)
same,growth inhibition,[11]; at 50.0 µM,79.6% (active)
same,growth inhibition,[11]; at 100.0 µM,49%
same,growth inhibition,[12]; at 1.2 µM,-6%
same,growth inhibition,[12]; at 3.7 µM,-6%
same,growth inhibition,[12]; at 11.0 µM,-4%
same,growth inhibition,[12]; at 33.0 µM,9%
same,growth inhibition,[12]; at 100.0 µM,39%
same,growth inhibition,[13]; at 1.2 µM,-5%
same,growth inhibition,[13]; at 3.7 µM,-9%
same,growth inhibition,[13]; at 11.0 µM,-5%
same,growth inhibition,[13]; at 33.0 µM,12%
same,growth inhibition,[13]; at 100.0 µM,51%
same,growth inhibition,[14]; at 1.2 µM,-5%
same,growth inhibition,[14]; at 3.7 µM,-4%
same,growth inhibition,[14]; at 11.0 µM,-2%
same,growth inhibition,[14]; at 33.0 µM,22%
same,growth inhibition,[14]; at 100.0 µM,66%
same,growth inhibition,[15]; [17],44%
same,growth inhibition,[15]; [18],95% (active)
same,growth inhibition,[15]; at 50.0 µM,78.8% (active)
same,growth inhibition,[16]; at 1.2 µM,-6%
same,growth inhibition,[16]; at 3.7 µM,-3%
same,growth inhibition,[16]; at 11.0 µM,-5%
same,growth inhibition,[16]; at 33.0 µM,2%
same,growth inhibition,[16]; at 100.0 µM,67%
